Compound activity deposited in PubChem BioAssay by National Center for Advancing Translational Sciences (NCATS).
PI5P4K alpha inh = qHTS for Inhibitors of phosphatidylinositol 5-phosphate 4-kinase (PI5P4K) | PI5P4Kalpha enzyme, ADP-Glo luminescence, 60 min; active compounds read low | 330,000 compounds, 1.2% hits | AID 652105, 2013 | max response, %; active means max response of -50% or lower; inconclusive means between -30% and -50%; inactive means -30% or higher; further: value at the top dose of about 77 µM; on the % scale 0 is the no-effect control and ±100 the full control effect
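PI5P4Kalpha ADP-Glo assay; 5 microM ATP final; 60 min RT reaction; HEPES pH 7.4/EGTA/CHAPS, 5% DMSO; controls lacking substrate or enzyme; luminescent end-point.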
LDHA block = qHTS assay for inhibitors of human lactate dehydrogenase; L-lactate dehydrogenase A chain (Homo sapiens), P00338; purified LDHA, NADH/diaphorase-resazurin fluorescence; active compounds read low; activity change, % (values are at about 110 or 230 µM); 480,000 compounds, 0.15% hits; in the data active means activity change below about -30%; inconclusive means mostly about -25% to -30%;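 further: plate controls were DMSO wells for no effect and wells without enzyme for full effect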
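Human LDH5 at 2 nM final in Tris HCl pH 7.4 with 0.06 mM NADH and 0.2 mM pyruvate, reacted 5 minutes at room temperature. Remaining NADH coupled via diaphorase/resazurin; resorufin fluorescence read at 0 and 20 minutes, normalized to enzyme-free and DMSO wells.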
D3 ag = qHTS of D3 Dopamine Receptor Agonist: qHTS | D(3) dopamine receptor (Homo sapiens), P35462 | D3R DiscoveRx beta-arrestin cells, luminescence, 90 min | max activation, % | 410,000 compounds, 0.58% hits; in the data active means max activation above about 30%; further: 0% is about no effect
Target sequence (P35462 whole entry, looked up): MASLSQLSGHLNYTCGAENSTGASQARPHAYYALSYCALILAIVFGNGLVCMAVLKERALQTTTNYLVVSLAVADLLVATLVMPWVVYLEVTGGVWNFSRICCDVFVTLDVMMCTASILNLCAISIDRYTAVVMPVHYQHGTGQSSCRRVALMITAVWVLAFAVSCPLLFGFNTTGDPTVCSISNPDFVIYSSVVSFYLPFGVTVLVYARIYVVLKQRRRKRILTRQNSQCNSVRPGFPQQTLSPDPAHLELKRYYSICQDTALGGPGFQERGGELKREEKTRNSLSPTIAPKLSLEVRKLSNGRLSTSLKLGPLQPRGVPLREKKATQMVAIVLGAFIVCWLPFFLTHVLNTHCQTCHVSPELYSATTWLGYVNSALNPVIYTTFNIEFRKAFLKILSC
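Agonist-mode cell screen: cells plated at 1500/well and incubated overnight at 37 °C, then exposed to library compounds for 90 min at 37 °C. Detection reagent was added for 30–60 min at room temperature, and luminescence was read.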
PI4K2A inh = qHTS for small molecular inhibitors of PI4K2A; Phosphatidylinositol 4-kinase type 2-alpha (Homo sapiens), Q9BTU6; purified PI4K2A, ADP-Glo luminescence, 1 h; active compounds read low; activity change, negative = inhibition, % at 76.9 µM; 420,000 compounds, 0.13% hits; AID 1346378, 2018; in the data active means activity change below about -50%; inconclusive means mostly about -30% to -49%;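 further: -100% = wells without enzyme as full effect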
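Compounds are screened against recombinant PI4K2A using PI as substrate and ATP, the latter dispensed at 300 microM. Reactions run one hour at ambient temperature before ADP-Glo detection; full inhibition defined by wells lacking enzyme.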
D3 antag = qHTS of D3 Dopamine Receptor Antagonist: qHTS; D3R cells, DiscoveRx beta-arrestin luminescence, antagonist mode; active compounds read low; AID 652054, 2013; max response, negative = inhibition, %; 360,000 compounds, 2.5% hits; D(3) dopamine receptor (Homo sapiens), P35462; in the data active means max response below about -50%; inconclusive means no clear call, values can overlap the other calls; further: on the % scale 0 is the no-effect control and ±100 the full control effect
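Cells expressing the human receptor were seeded at 1500 cells/well, incubated overnight at 37 degrees C in 5% CO2, then exposed to library compounds with dopamine controls for 90 minutes at 37 degrees C before luminescent detection.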
The depositor's hits bear a star; ? = inconclusive; · = not tested or not shown. This is a sample that favours compounds with a hit; in the whole collection about 3.3% have one here.

SMILES	PI5P4K alpha inh	LDHA block	D3 ag	PI4K2A inh	D3 antag
CSCCC(NC(=O)C1CCC(C)CC1)C(=O)Nc1ccc2c(c1)OCCO2 (stereo not given)	·	-7	·	·	·
C/C(=C\c1ccccc1)CN1CCN(C)CC1	1	-22	-5	1	-56*
CCN(Cc1ccccc1)C(=O)C1CCN(Cc2ccc(SC)cc2)CC1	6	-6	-17	-4	-26
CCCCn1nnnc1C(c1ccnc2ccccc12)N1CCN(C/C=C/c2ccccc2)CC1 (stereo not given)	-1	-5	-18	-2	-24
Oc1ccc(Cl)cc1CNCc1ccc(Cl)nc1	7	-5	-62	0	-65*
O=C1CC2(CCCCC2)CC(=O)N1CCc1ccccc1	2	-3	6	0	1
O=c1cc(O)c2sc3nc(C(F)(F)F)cc(C45CC6CC(CC(C6)C4)C5)c3c2[nH]1	·	11	·	·	·
O=C(CSc1nnc(-c2ccco2)o1)NC(=O)Cc1ccccc1	-4	-6	-6	2	-15
CC(C)n1[nH]c2ccccc2c1=O	4	-3	-16	1	-66*
Cc1cc2nc(SCC(=O)N(C)C)c3c(c2cc1C)CCCC3	·	1	-1	1	-50*
CCSc1ncc(Cl)c(C(=O)Nc2nnc(C)s2)n1	·	-14	·	·	·
Nn1c(SCC(=O)NCCc2ccc(F)cc2)nnc1-c1ccco1	·	-11	·	·	·
CC1=C/C(=C(/c2cc(C)c(O)c(Br)c2)c2ccccc2S(=O)(=O)O)C=C(Br)C1=O	-65*	36	-17	?	-60*
Cc1ccc2nc(-c3ccc(NS(C)(=O)=O)cc3)cc(-c3ccccc3)c2c1	·	1	18	4	-16
NCCC(=O)Nc1ccc(Cl)cc1C(=O)c1ccc[nH]1	·	·	·	-2	·
O=C(O)CCCC[P+](c1ccccc1)(c1ccccc1)c1ccccc1	·	·	·	2	·
CC(C)Oc1cc(F)ccc1-c1cc(C(=O)NCC2CCCCC2)[nH]n1	0	2	-11	-1	-83*
O=C(Nc1nc2ncccn2c1-c1ccccc1)c1ccccc1	·	·	·	2	·
COc1ccc2cc(CNC(=O)c3cnc4ccccc4n3)ccc2c1	·	10	·	·	·
CC(=O)n1cc([C@@H]2C=C(C(=O)N3CCN(Cc4ccccc4)CC3)O[C@H](OCc3ccc(CO)cc3)C2)c2ccccc21	6	1	-62	0	-61*
Cc1cn([C@H]2C[C@H](O)[C@@H](CNCc3ccc(-c4cc(Cl)ccc4C(F)(F)F)o3)O2)c(=O)[nH]c1=O	-4	0	-17	-1	-75*
COc1cc([C@H]2Oc3cc([C@H]4Oc5cc(O)cc(O)c5C(=O)[C@@H]4O)ccc3O[C@@H]2CO)ccc1O	-27	-3	-29	-11	-13
O=C(Cc1ccccc1F)NC1CCC(c2ccccc2)CC1 (stereo not given)	·	5	·	·	·
Cc1ccc(C(=O)Oc2ccc3c(C(C)C)cc(=O)oc3c2)cc1S(C)(=O)=O	·	11	·	·	·
CC(C)c1ccc(Nc2c(-c3ccccc3O)nc3cnccn23)cc1	·	2	38*	3	·
SMILES	PI5P4K alpha inh	LDHA block	D3 ag	PI4K2A inh	D3 antag
Cn1nc(C(=O)Nc2ccc(Br)cc2)c2ccccc2c1=O	·	0	·	·	·
CC(NC(=O)c1cc(=O)c2ccccc2o1)C(=O)N1CCOCC1 (stereo not given)	·	2	·	·	·
COc1ccc(C2(c3cccc(Br)c3)CCCCC2)cc1	·	-8	·	·	·
O=C(NCC1COc2ccccc2O1)c1cccc(S(=O)(=O)N2CCOCC2)c1 (stereo not given)	-8	-12	1	3	-61*
CCCS(=O)(=O)NC(=O)C1(C)CCCN(C(=O)COc2ccc(Cl)cc2Cl)C1 (stereo not given)	-10	-5	-13	3	-20
N#C/C(=C\c1ccc(Cl)c([N+](=O)[O-])c1)c1ccccn1	2	-1	-12	7	-55*
Cc1ccc(S(C)=O)cc1-n1c(=O)n(Cc2ccccc2)c(=O)c2[nH]cnc21 (stereo not given)	1	-5	-31	-1	-104*
COc1ccc(CNC(=O)Cc2n[nH]c(=O)c3ccccc23)cc1	·	0	·	·	·
CC(=O)c1ccc2c(c1)C1C=CCC1C(C(=O)O)N2 (stereo not given)	-91*	20	11	-13	0
S=c1[nH]nc(-c2ccccc2Cl)n1/N=C/C=C/c1ccco1	-60*	0	-4	-6	-22
CCCCN(C)CCOc1ccccc1OCC	-4	-15	-19	5	-98*
Cc1cc(CCC(=O)O)c(C)cc1CCC(=O)O	-21	-2	-11	7	-52*
Cc1cccc(NC(=O)Cc2nc(-c3c[nH]c(C(=O)N4CCCC4)c3)cs2)c1	-13	-4	52*	5	46
O=C(CSc1nnc(Cc2ccccc2)o1)Nc1cc(Cl)cc(Cl)c1	·	-11	·	·	·
C#CCOCCOCCOCCNc1nc(N2CCN(C(=O)[C@H]([C@@H](C)CC)n3cc(CCCN=C(N)N)nn3)CC2)nc(N2CCN(C(=O)[C@H](CCCCN)n3cc(CCC(=O)O)nn3)CC2)n1	4	1	48*	-11	17
COc1ccc(Cc2nnc(NC(=O)C3CC(=O)N(c4ccccc4C)C3)s2)cc1OC (stereo not given)	-10	-4	-8	-3	-64*
COc1ccc(Cc2nnc(NCCO)[nH]c2=O)cc1OC	-27	-8	-2	4	-9
CCOC(=O)c1ccc(NC(=O)/C=C/c2cccs2)cc1	-3	-3	8	2	5
COc1ccc(CC(=O)NCC(c2ccc(OC)cc2)N(C)C)cc1 (stereo not given)	2	3	-7	-4	2
CCOc1cc(CN2CCSCC2)ccc1O	·	-19	-26	5	?
O=C(c1ccc2c(c1)CCC2)N1CCN(Cc2ccccc2)CC1	4	-8	-7	1	-61*
CC1CN(CCCOc2ccccc2[N+](=O)[O-])CC(C)O1 (stereo not given)	·	?	-50	12	-59*
Cc1ccc(C(C)(C)C)cc1SCC(O)COCc1ccc(Cl)cc1 (stereo not given)	·	3	·	·	·
Cn1c(CCN2CCCCC2)nc2cc(NS(=O)(=O)c3ccc(F)cc3)ccc21	2	-4	-4	-1	-66*
Nc1nc(SCc2ccccc2Cl)nc2nc3c(cc12)CCCC3	·	-3	-9	18	-22
O=C(NCc1ccccc1)c1[nH]c(C(F)(F)F)nc1-c1ccccc1	5	-6	65*	-1	-24
